# Shown are actives, neighbours in structure and some others; about 3.5% of the full set was active somewhere.
# Anthrax LF prot = anthrax lethal factor protease inhibition; inhibition, % at 10 µM; multiplex microsphere protease cleavage assay, LF; AID 588501; hit rate 0.12% among 360,000; further: plate controls were buffer without enzyme for full effect and enzyme alone for no effect
# Target sequence (P15917 whole entry, looked up): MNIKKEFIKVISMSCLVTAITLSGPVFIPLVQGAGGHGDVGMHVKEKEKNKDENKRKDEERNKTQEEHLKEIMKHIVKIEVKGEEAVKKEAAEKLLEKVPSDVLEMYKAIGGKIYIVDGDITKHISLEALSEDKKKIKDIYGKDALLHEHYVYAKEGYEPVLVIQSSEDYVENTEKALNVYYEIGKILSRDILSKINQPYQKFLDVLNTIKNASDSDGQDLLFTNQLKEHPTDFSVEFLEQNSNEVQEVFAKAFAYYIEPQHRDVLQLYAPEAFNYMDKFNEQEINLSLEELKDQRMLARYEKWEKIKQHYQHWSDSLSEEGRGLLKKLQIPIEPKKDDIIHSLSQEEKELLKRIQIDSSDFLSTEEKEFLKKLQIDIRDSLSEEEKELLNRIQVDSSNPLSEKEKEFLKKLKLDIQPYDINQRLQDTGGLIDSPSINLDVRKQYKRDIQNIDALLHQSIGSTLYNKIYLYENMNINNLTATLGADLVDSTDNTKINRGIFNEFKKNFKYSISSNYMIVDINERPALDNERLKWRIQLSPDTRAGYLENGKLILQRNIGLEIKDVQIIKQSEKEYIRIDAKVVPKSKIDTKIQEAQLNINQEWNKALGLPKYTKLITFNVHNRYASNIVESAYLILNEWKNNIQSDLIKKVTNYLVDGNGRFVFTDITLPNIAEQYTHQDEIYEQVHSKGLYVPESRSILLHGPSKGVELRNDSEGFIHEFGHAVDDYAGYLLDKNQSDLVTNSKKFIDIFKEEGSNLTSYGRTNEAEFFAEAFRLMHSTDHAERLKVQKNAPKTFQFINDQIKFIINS
# BoNT A protease = inhibitors of Botulinum neurotoxin A light chain protease; multiplex microsphere protease substrate cleavage, flow cytometry; inhibition, % at 10 µM; hit rate 0.17% among 360,000; AID 588499; further: plate controls were buffer without enzyme for full effect and enzyme alone for no effect
# BJeLR viability = BJeLR cell viability loss; BJeLR (HRASV12) viability, CellTiter-Glo ATP luminescence, 48 h; inhibition, % (no concentration beside the values); hit rate 0.17% among 300,000; in the data active means inhibition above about 50%; inconclusive means no clear call, values can overlap the other calls
# BoNT F protease = inhibitors of Botulinum neurotoxin F light chain protease | Multiplex microsphere protease cleavage assay, flow cytometry | inhibition, % at 10 µM | hit rate 0.22% among 360,000; in the data active means inhibition above about 35%, passing the limit was not always enough; inconclusive means no clear call, values can overlap the other calls; further: plate controls were buffer without enzyme for full effect and enzyme alone for no effect
# Autofluor counter = counter-screen for toxin protease inhibitors: compound fluorescence; compound autofluorescence counterscreen, microsphere flow cytometry; hits give high values; fluorescence intensity (test concentration not listed); hit rate 3.1% among 360,000; in the data active means fluorescence intensity above about 16000; inconclusive means no clear call, values can overlap the other calls
# Starred values were filed as active, the others as inactive; ? = inconclusive; nt = no result given. Unless noted, no stated cut-off is given here; in the data, active means inhibition above about 30%; inconclusive means no clear call, values can overlap the other calls; inactive means below that.
SMILES,Anthrax LF prot,BoNT A protease,BJeLR viability,BoNT F protease,Autofluor counter
CCCC(=O)N1CCN(C2=NS(=O)(=O)c3ccccc32)CC1,-4,?,0,-6,23423*
Nc1cc(=O)[nH]c(SCc2ccccc2Cl)n1,9,-3,1,-11,4377
CC(=O)Nc1ccc(NS(=O)(=O)C(F)(F)F)cc1,1,?,5,0,19728*
CCCCn1nnnc1C(c1cc2ccccc2o1)N1CCN(c2ccncc2)CC1 (stereo unspecified),-4,0,nt,0,4663
OC(c1ccc(F)cc1)c1ncc(-c2ccc3ccccc3c2)[nH]1 (stereo unspecified),-4,0,nt,-11,3740
Cn1cc(-c2ccc(C(=O)Nc3cccc(Oc4ccccc4)c3)c3occc23)cn1,-1,-1,nt,5,3705
CC1(C(=O)Nc2cccnc2)Cc2c(-c3cccc(C(F)(F)F)c3)ccnc2O1 (stereo unspecified),-10,0,nt,-7,3422
CCN(Cc1ccccc1)CC(O)COC(c1ccc(OC)cc1)c1ccc(OC)cc1 (stereo unspecified),-3,-1,0,0,5885
Cc1ccc(C)c(NC(=O)C2CCC(C)(C(=O)O)C2(C)C)c1 (stereo unspecified),-1,-4,-21,-6,24078*
N#CC1(NC(=O)CN2C(=O)NC3(CCCCCC3)C2=O)CCCCC1,-2,0,nt,-12,4290
CC(=O)Nc1ccc(NC(=O)CN(c2cccc(C(C)=O)c2)S(C)(=O)=O)cc1,-4,0,2,1,4595
O=C1N2CCCc3cccc(c32)C12Nc1ccccc1S2 (stereo unspecified),-4,-1,-9,-8,2154
Cn1c(=O)c(=O)n(C)c2cc(S(=O)(=O)N3CCN(c4cccc(C(F)(F)F)c4)CC3)ccc21,0,-1,5,0,21964*
CC12CC3CC(C)(C1)CC(C(=O)Nc1nn[nH]n1)(C3)C2,0,?,7,2,19766*
CCN(CC)C(=O)Oc1ccc2ccccc2c1Cl,0,0,3,-7,2249
O=c1cc(-c2ccccc2)oc2ccc(Cl)cc12,-1,0,nt,-5,3900
Cc1ccc(C(=O)NCCNC(=O)c2ccccn2)cc1,-2,1,-1,-2,5037
COc1cccc(NC(=O)N2CCN(C(=O)C(Cc3ccc(OC)c(OC)c3)NC(C)=O)CC2)c1 (stereo unspecified),-7,?,-3,13,18405*
Clc1cccc(CNc2ccn3nc(-c4cccc(Cl)c4)cc3n2)c1,-4,0,nt,-1,3039
COC(=O)c1scc(C)c1N/N=C(\C)c1cc(F)c(Cl)cc1F,-2,0,5,-2,16330*
Cn1cc(S(=O)(=O)N2CCc3ccccc3C2)c(=O)n(C)c1=O,3,0,1,4,4348
N#Cc1ccc(NC(=O)COC(=O)CCc2nc3ccccc3c(=O)[nH]2)cc1,-15,-26,-3,-127,26617*
O=C(Nc1ccc2nc3n(c(=O)c2c1)CCCCC3)c1c(F)ccc([N+](=O)[O-])c1F,0,-1,75*,0,5818
CC1CCN(CCCNC(=O)c2cc3sccc3n2C)CC1,-2,3,0,2,20532*
CC(C)(C)C(=O)NC(=C(Cl)Cl)P(=O)(O)O,-3,-3,nt,-5,24171*
SMILES,Anthrax LF prot,BoNT A protease,BJeLR viability,BoNT F protease,Autofluor counter
COc1ccc(-c2ccc(-c3nnc(Cc4ccc(OC)c(OC)c4)o3)cc2)cc1,-5,1,0,4,22185*
Cc1cc(=S)cc(C)n1CCO,-4,0,-13,1,2719
CCOc1cc(C2c3c(oc4cc(C)c(Cl)cc4c3=O)C(=O)N2Cc2ccco2)ccc1O (stereo unspecified),-9,-1,-1,-3,21623*
c1ccc(C2=Nn3c(nnc3-c3ccncc3)SC2)cc1,-2,0,5,2,2683
COC(=O)c1ccccc1N=Cc1c(O)[nH]c(=O)[nH]c1=O,-14,0,1,9,3521
Cc1sc(NC(=O)c2ccco2)c(C(c2ccncc2)N2CCOCC2)c1C (stereo unspecified),-2,3,2,2,18732*
Cc1cccn2c(=O)c(/C=N/O)c(N3CCCC3)nc12,-1,?,4,-3,16881*
O=C(NCc1ccc(Cl)cc1)c1cc(-c2ccco2)on1,-1,-1,1,-11,11224
CC(C)(C)Cc1nc(-c2ccc(Cl)cc2)no1,1,-5,-10,-9,21458*
Cc1ccccc1S(=O)(=O)N(C)C[C@@H]1OCc2cn(nn2)CCCC(=O)N([C@H](C)CO)C[C@H]1C,2,-1,nt,-1,3751
CN1C(=O)CC(N2CCN(C(=O)CN3CCCC3)CC2)C1=O (stereo unspecified),1,-2,-2,-6,24470*
O=C1CCCC2=C1C(c1ccc(Cl)cc1)n1c(s/c(=C\c3ccc4ccncc4c3)c1=O)=N2 (stereo unspecified),22,37*,-1,17,3020
Cc1c(S(=O)(=O)N2CCN(c3cccc(C(F)(F)F)c3)CC2)c(=O)n(C)c(=O)n1C,-8,-1,0,-2,5536
CC1(C)Cc2noc(N)c2C(C)(C)N1OC(=O)c1ccccc1,-9,-1,10,-8,4532
Oc1ccccc1-c1n[nH]c(-c2ccccc2O)n1,2,0,nt,5,4299
COc1ccc(-n2c(O)c(/C=N/NS(=O)(=O)c3cc(C)ccc3C)c3ccccc3c2=O)cc1OC,-2,-5,-4,0,17279*
CCCCCCCCN1C(=O)[C@H](CC(=O)N2CCN(C(=O)OCC)CC2)C[C@@]2(C(=O)OC)CCCCC=C12,3,0,nt,2,6452
O=C1/C(=C\c2ccc(Cl)c(Cl)c2)N2CCC1CC2,32*,-6,1,?,3325
CCc1ccc(NC(=O)c2ccnc(C(C)(C)C)c2)cc1,-2,-1,9,-2,24202*
COc1ccccc1CN(Cc1cc2cc3c(cc2[nH]c1=O)OCCO3)Cc1nnnn1Cc1ccco1,-4,0,-8,-5,23267*
CCC(/C=C1\Sc2ccc(OC)cc2N1CCO)=C\c1sc2ccc(OC)cc2[n+]1CCO,-26,40*,nt,-120,1224
O=C(Nc1ccon1)c1cccc(S(=O)(=O)N2CCCC2)c1,4,0,3,-2,19894*
Cn1c(CC(=O)Nc2ccccc2Cl)nnc1SCC(=O)Nc1nncs1,2,0,-10,-18,2836
C/C(CC(=O)Nc1ccc2c(c1)OCO2)=N\NC(=O)OC(C)(C)C,0,5,-7,42*,4752
O=C(NCc1ccccc1)c1ccc(-c2ccc(F)cc2)o1,-1,?,3,-2,21149*
COc1ccccc1NC(=O)COc1cccc(-n2cnnn2)c1,-1,-6,13,-10,18765*
CC(=O)c1c(C(C)=O)c(C)n(Cc2ccc3c(c2)OCO3)c1C,-1,-7,5,-12,22217*
O=C(c1cccc(OC2CCN(Cc3ccc(F)cc3)CC2)c1)N1CCCC1,0,-3,2,-9,5715
Cc1nc2c(C(=O)NCCc3ccccc3)c[nH]n2c(=O)c1Cl,-8,4,nt,5,21299*
COc1ccc(NC(=O)CN(c2ccc(C)cc2)S(=O)(=O)c2c(C)nn(C)c2C)cc1,-2,0,8,3,4489

# Screening results deposited in PubChem by several laboratories.
